In PubChem BioAssay (NCI) one finds growth data, which are given here for 8 compounds.

Test systems include HOP-62 NSCLC; NCI-H460 lung; A549/ATCC NSCLC; 786-0 renal; DU-145 prostate; MALME-3M melanoma; RXF 393 renal; UACC-257 melanoma; M14 melanoma; SNB-19 CNS; SK-MEL-2 melanoma; UO-31 renal; A498 renal; HL-60(TB) leukemia; RPMI-8226 leukemia; OVCAR-5 ovarian; OVCAR-4 ovarian; T-47D breast; HCC-2998 colon; SF-295 CNS.
What all share (assay): NCI-60 one-dose screen, 48 h (100 = growth as untreated, 0 = no growth, -100 = all killed)
What all share (settings): 10 µM unless noted

About 83,000 compounds went through this panel and 20% of them were active in at least one assay; those are over-represented in the sample as a whole.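 Note: values are percent growth. 100 is the growth of untreated cells, values between 100 and 0 indicate rising inhibition; between -100 and 0 indicates cell death.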 Values without a mark were called inactive. Active and inactive are the calls of the source. How the source made its calls: active means growth percent below 10; inactive means the rest.

As to `CC1(C)N=C(N)N=C(N)N1c1ccc(CNC(=O)Nc2ccc(S(=O)(=O)F)c(Cl)c2)c(Cl)c1`, the growth in the experiment with HOP-62 NSCLC is 29.4%; with NCI-H460 lung, 7.59% (active); in the experiment on A549/ATCC NSCLC, 10%; in the experiment on 786-0 renal it was 30.8%; in the experiment with DU-145 prostate it was 31.7%; in the experiment with MALME-3M melanoma, 54.5%. The growth in the experiment with RXF 393 renal was 50.6%; in the experiment on UACC-257 melanoma, 23%; with M14 melanoma it was 29.4%; in the experiment on SNB-19 CNS, 56%; in the experiment with SK-MEL-2 melanoma it was 49.7%; in the experiment with UO-31 renal, 88.2%. Also, the growth is 61.3% in the experiment with A498 renal; 21.8% in the experiment on HL-60(TB) leukemia; 27.6% in the experiment with RPMI-8226 leukemia; 26.4% with OVCAR-5 ovarian; 68.8% in the experiment on OVCAR-4 ovarian; 60.3% in the experiment with T-47D breast. In addition, the growth in the experiment with HCC-2998 colon was 39.7%.

Regarding `CC(=O)O[C@H]1CC[C@H]2[C@@H]3CC[C@H]4CC=C(C)C[C@]4(C)[C@H]3CC[C@]12C`, the growth in the experiment on HOP-62 NSCLC is 98.9%; in the experiment with NCI-H460 lung, 113%; in the experiment on A549/ATCC NSCLC, 107%; in the experiment with 786-0 renal it was 100%; in the experiment on DU-145 prostate, 106%; with MALME-3M melanoma, 106%. Besides, the growth in the experiment with RXF 393 renal is 111%; with SF-295 CNS, 103%; in the experiment with UACC-257 melanoma, 111%; in the experiment on M14 melanoma, 101%; in the experiment on SNB-19 CNS, 101%; in the experiment on SK-MEL-2 melanoma it was 110%. Moreover, the growth is 92.3% with UO-31 renal; 104% in the experiment with A498 renal; 89.9% in the experiment on HL-60(TB) leukemia; 109% in the experiment with RPMI-8226 leukemia; 92.1% in the experiment on OVCAR-5 ovarian; 104% in the experiment with OVCAR-4 ovarian. For the same compound, the growth in the experiment with T-47D breast is 92.1%; with HCC-2998 colon, 111%.

Consider `CO[C@@H](c1ccccc1Cl)[C@H](C)OC(N)=O`, for which the growth with HOP-62 NSCLC is 96.1%; in the experiment on NCI-H460 lung it was 105%; with A549/ATCC NSCLC, 98.4%; with 786-0 renal it was 98.7%; in the experiment on DU-145 prostate, 106%; in the experiment on MALME-3M melanoma, 93.5%. The growth in the experiment on RXF 393 renal is 113%; with SF-295 CNS, 95.8%; with UACC-257 melanoma, 91.7%; in the experiment on SNB-19 CNS it was 96.7%; with SK-MEL-2 melanoma it was 107%; in the experiment with UO-31 renal, 85.7%. For the same compound, the growth in the experiment on A498 renal is 96.3%; with HL-60(TB) leukemia it was 106%; in the experiment with RPMI-8226 leukemia it was 110%; with OVCAR-5 ovarian it was 91.5%; in the experiment on OVCAR-4 ovarian, 112%; in the experiment on T-47D breast it was 101%. Also, the growth in the experiment with HCC-2998 colon is 91.5%.

Regarding `c1ccc([As]=[As]c2ccccc2)cc1` (stereo not drawn), the growth in the experiment with HOP-62 NSCLC was -54.4% (active); with NCI-H460 lung, -45.2% (active); in the experiment with A549/ATCC NSCLC, -22.8% (active); in the experiment with 786-0 renal, -90.4% (active); in the experiment on DU-145 prostate, -6.06% (active); in the experiment on MALME-3M melanoma, -84.5% (active). Also, the growth with RXF 393 renal is -80.3% (active); with SF-295 CNS, 43.8%; in the experiment with UACC-257 melanoma it was -71.4% (active); with M14 melanoma, -30.2% (active); in the experiment with SNB-19 CNS, 20.5%; with UO-31 renal, -96% (active). Further, the growth was -48.5% (active) in the experiment on A498 renal; -50.4% (active) in the experiment with HL-60(TB) leukemia; -47.4% (active) in the experiment on RPMI-8226 leukemia; -7.9% (active) with OVCAR-5 ovarian; 7.07% (active) with OVCAR-4 ovarian; -73.1% (active) in the experiment with T-47D breast. Moreover, the growth in the experiment with HCC-2998 colon is 0.927% (active).

With `C=C=[CH][Sn]([c]1ccccc1)([c]1ccccc1)[c]1ccccc1`, the growth with HOP-62 NSCLC is -63.6% (active); in the experiment with NCI-H460 lung, -78.8% (active); with A549/ATCC NSCLC, -58.7% (active); with 786-0 renal, -81.2% (active); in the experiment with DU-145 prostate, -91.1% (active); in the experiment on MALME-3M melanoma it was -36.6% (active). The growth was -83.5% (active) with RXF 393 renal; -42.7% (active) in the experiment with SF-295 CNS; -37.2% (active) in the experiment with UACC-257 melanoma; -50% (active) in the experiment with SNB-19 CNS; -30.6% (active) in the experiment on SK-MEL-2 melanoma; -84.3% (active) with UO-31 renal. Besides, the growth in the experiment on RPMI-8226 leukemia is -17.5% (active); with OVCAR-5 ovarian, -60.3% (active); with OVCAR-4 ovarian it was -40.2% (active); in the experiment with T-47D breast it was -36.7% (active); with HCC-2998 colon, -67.2% (active).

With `Cc1cc(NC(=O)NCCOc2ccc(N3C(N)=NC(N)=NC3(C)C)cc2Cl)ccc1S(=O)(=O)F`, the growth was 60.8% in the experiment on HOP-62 NSCLC; 9.44% (active) with NCI-H460 lung; 9.6% (active) with A549/ATCC NSCLC; 35.3% in the experiment on 786-0 renal; 34.4% with DU-145 prostate; 53.3% in the experiment with MALME-3M melanoma. The growth in the experiment with RXF 393 renal is 53.8%; with UACC-257 melanoma, 32.2%; in the experiment on M14 melanoma, 32.1%; in the experiment with SNB-19 CNS, 51.5%; with SK-MEL-2 melanoma, 51.4%; with UO-31 renal it was 81.6%. Moreover, the growth is 79.1% in the experiment with A498 renal; 18.1% in the experiment on HL-60(TB) leukemia; 40.5% in the experiment with RPMI-8226 leukemia; 26.6% with OVCAR-5 ovarian; 71.5% in the experiment with OVCAR-4 ovarian; 50% in the experiment with T-47D breast. In addition, the growth in the experiment with HCC-2998 colon was 47.3%.

As to `Cc1ccc(C[As+](c2ccccc2)(c2ccccc2)c2ccccc2)cc1`, the growth with HOP-62 NSCLC is 9.44% (active); in the experiment with NCI-H460 lung it was 2.34% (active); in the experiment on A549/ATCC NSCLC it was 7.2% (active); with 786-0 renal it was 13.5%; with DU-145 prostate it was 23.8%; in the experiment on MALME-3M melanoma, 25%. For the same compound, the growth with RXF 393 renal is 8.64% (active); in the experiment with SF-295 CNS it was -15.6% (active); with UACC-257 melanoma it was -17.5% (active); with M14 melanoma, 4.54% (active); with SNB-19 CNS, 17.2%; in the experiment on SK-MEL-2 melanoma, -16.9% (active). Further, the growth in the experiment with UO-31 renal was 69%; in the experiment with A498 renal it was -11% (active); with HL-60(TB) leukemia, -26.8% (active); in the experiment on RPMI-8226 leukemia it was -8.65% (active); in the experiment with OVCAR-5 ovarian, 31.8%; in the experiment with OVCAR-4 ovarian, 23.6%. Also, the figures for the growth in the experiment on T-47D breast and with HCC-2998 colon were -3.86% (active) and 16.2%, respectively.

Consider `CC1(C)N=C(N)N=C(N)N1c1ccc(CCCCc2ccc(S(=O)(=O)F)cc2)c(Cl)c1`, for which the growth in the experiment on HOP-62 NSCLC is 5.05% (active); in the experiment on NCI-H460 lung, 10.7%; in the experiment with A549/ATCC NSCLC, 8.36% (active); with 786-0 renal, 22.1%; with DU-145 prostate, 30.6%; with MALME-3M melanoma it was 44.3%. Also, the growth in the experiment on RXF 393 renal was 43.1%; with SF-295 CNS, 3.69% (active); in the experiment with UACC-257 melanoma it was 30.9%; with M14 melanoma, 24.3%; in the experiment on SNB-19 CNS it was 38.7%; in the experiment with SK-MEL-2 melanoma it was 30.6%. Also, the growth with UO-31 renal is 59.9%; with A498 renal, 37.3%; with HL-60(TB) leukemia it was 19.2%; in the experiment with RPMI-8226 leukemia, 9.22% (active); with OVCAR-5 ovarian it was 40.3%; in the experiment on OVCAR-4 ovarian, 80.4%. In addition, the growth with T-47D breast is -0.711% (active); in the experiment on HCC-2998 colon it was 35.5%.
